Measurements from the supplement of paper PMC7057948, “A genome-wide approach for identification and characterisation of metabolite-inducible systems” (Nature Communications, 2020).

test system: KynR/P_H16_RS14030 L-kynurenine biosensor (pEH136); experiment: relative induction of RFP reporter vs primary effector; higher = stronger activation; details: inducer concentration 5 mM; 6 h; Cupriavidus necator H16; minimal medium + 0.4% gluconate
Description: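 Orthogonality screen of 21 primary inducers against 21 transcription factor/inducible promoter–mRFP biosensors in C. necator H16 in minimal medium, robotic 96-well format, 5 mM inducer, 30 °C. OD-normalised RFP fluorescence was read 6 h later and expressed as relative induction (%) = 100 × (FL compound − FL uninduced)/(FL primary inducer − FL uninduced); mean of n=4. Cognate pairs (100% by definition) omitted.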

SMILES | relative induction of RFP reporter [%]
N[C@@H](Cc1ccccc1)C(=O)O [L-phenylalanine] | 1.98
O=C(O)C(=O)c1ccccc1 [phenylglyoxylate] | 0.112
O=C(O)c1ccc(O)c(O)c1 [3,4-dihydroxybenzoate] | 0.138
O=C(O)c1ccccc1 [benzoate] | -0.112
O=C(O)C(O)C(O)C(=O)O (configuration not stated) [tartrate] | 0.0585
O=C(O)c1ccccc1O [salicylate] | -0.248
C=CC(=O)O [acrylate] | 0.406
NCCC(=O)O [β-alanine] | -0.589
CC(=O)C(C)O (configuration not stated) [acetoin] | 0.0145
O=C(O)CS(=O)(=O)O [sulfonatoacetate] | 0.55
O=C(O)C1CCCCC1 [cyclohexane-1-carboxylate] | 0.977
O=CO [formate] | 0.482
O=c1[nH]c(=O)c2nc[nH]c2[nH]1 [xanthine] | 0.0316
C=C(CC(=O)O)C(=O)O [itaconate] | -0.472
N[C@@H](Cc1ccc(O)cc1)C(=O)O [L-tyrosine] | 0.164
O=C(O)CCO [3-hydroxypropanoate] | -0.395
OC1OC[C@H](O)[C@H](O)[C@H]1O (mixture of isomers) [L-arabinose] | 0.181
